# This is one part of the list. The true hit rate is not given.
# Target: furin, P09958
# Test: furin cleavage Z-score vs untreated control; higher = more cleavage, active = 3.5 or more, inactive = 1 or less, 8 variable residues between constant flanks
# Method in brief: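 Cleavage by purified furin was measured on 8-mer peptides fused to a cDNA oligonucleotide and held on magnetic beads by their N-terminus. Reactions (0.01 ml, 1:10 enzyme:substrate) ran 7.5, 15 or 30 min in 50 mM HEPES pH 7.5 with CaCl2 and NaCl. Released DNA was adapter-tagged by PCR and sequenced, with read counts giving abundance. Log counts versus furin-free reactions were lowess-adjusted and scaled by median absolute deviation to give the cleavage Z-score.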
# Sequence of furin, P09958 (P09958 whole entry): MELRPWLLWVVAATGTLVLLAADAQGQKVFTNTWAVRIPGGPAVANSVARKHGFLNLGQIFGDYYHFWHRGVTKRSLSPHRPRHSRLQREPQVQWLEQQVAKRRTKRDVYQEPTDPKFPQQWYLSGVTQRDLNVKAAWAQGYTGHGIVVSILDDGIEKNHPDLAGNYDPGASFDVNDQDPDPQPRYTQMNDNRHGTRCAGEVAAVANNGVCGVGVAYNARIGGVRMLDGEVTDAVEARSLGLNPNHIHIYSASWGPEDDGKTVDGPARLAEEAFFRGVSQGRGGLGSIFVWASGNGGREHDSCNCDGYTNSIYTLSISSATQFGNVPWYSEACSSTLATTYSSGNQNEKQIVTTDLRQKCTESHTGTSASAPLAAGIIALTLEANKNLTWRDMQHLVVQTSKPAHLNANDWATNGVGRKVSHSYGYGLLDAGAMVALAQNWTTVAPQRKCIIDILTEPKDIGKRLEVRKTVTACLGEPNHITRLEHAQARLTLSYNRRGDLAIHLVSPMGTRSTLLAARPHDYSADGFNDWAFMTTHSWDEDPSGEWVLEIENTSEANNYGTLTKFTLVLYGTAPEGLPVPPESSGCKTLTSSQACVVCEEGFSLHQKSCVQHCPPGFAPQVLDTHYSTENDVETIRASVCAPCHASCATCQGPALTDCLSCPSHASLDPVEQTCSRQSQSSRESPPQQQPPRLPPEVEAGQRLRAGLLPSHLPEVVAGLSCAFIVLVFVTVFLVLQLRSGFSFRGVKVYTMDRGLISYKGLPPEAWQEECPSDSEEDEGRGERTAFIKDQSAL
Sequence,furin cleavage Z-score (7.5 min),furin cleavage Z-score (15 min),furin cleavage Z-score (30 min)
CAKLTPIAAAAGNASASA [HC1638],-0.902 (inactive),0.513 (inactive),-0.874 (inactive)
CARKRRDVMQAGNASASA [FS-1905],8.11 (active),9.14 (active),9.14 (active)
CAGAERKMRDAGNASASA [FS-653],2.56,3.75 (active),3.61 (active)
CARPRRARRDAGNASASA [FS-289],10.4 (active),10.6 (active),7.54 (active)
CASNCRHERDAGNASASA [FS-722],1.11,0.623 (inactive),1.08
CAENLRKRRDAGNASASA [FS-585],13.3 (active),14.1 (active),10.9 (active)
CAGWSRARRDAGNASASA [FS-334],9.99 (active),12.4 (active),9.61 (active)
CAENKVVILDAGNASASA [HC1284],-1.51 (inactive),0.132 (inactive),-0.906 (inactive)
CARPRRPNGDAGNASASA [FS-1913],-0.861 (inactive),-0.812 (inactive),0.059 (inactive)
CAGVVTSTWVAGNASASA [HC2156],0.312 (inactive),-0.173 (inactive),-0.545 (inactive)
CAPSGCPPDSAGNASASA [HC1347],0.626 (inactive),0.736 (inactive),-1.37 (inactive)
CAACQRQKKVAGNASASA [HC1393],0.424 (inactive),-0.843 (inactive),-0.382 (inactive)
CARPMRPVGHAGNASASA [FS-2739],-0.34 (inactive),-0.708 (inactive),1.89
CALLTRIPGFAGNASASA [FS-3146],-0.34 (inactive),0.0643 (inactive),-0.495 (inactive)
CALLLFAGVDAGNASASA [HC348],-0.657 (inactive),-0.224 (inactive),-1.23 (inactive)
CARPERYRRHAGNASASA [FS-491],12.7 (active),14.8 (active),11.1 (active)
CAEVDVQARDAGNASASA [FS-1628],-1.25 (inactive),0.00773 (inactive),-1.04 (inactive)
CARPERKRRDAGNASASA [FS-1066],14.3 (active),14.2 (active),10.6 (active)
CARPERGARGAGNASASA [FS-2737],-0.85 (inactive),0.79 (inactive),0.188 (inactive)
CALLTRARRDAGNASASA [FS-1362],10.7 (active),11.2 (active),8.73 (active)
CAKVHRQRRDAGNASASA [FS-48],6.48 (active),5.35 (active),4.45 (active)
CARPERGPRGAGNASASA [FS-1264],1.01,0.671 (inactive),1.51
